PubChem BioAssay
Where “and” joins values, the source holds several entries; their conditions need not be identical. Equal entries are not always repeated. Calls of active or inactive are those of the source. Unless noted, how the calls were made is not given here.

Experiments:
[1] = P. berghei load reduction in hepatocytes – cell-based, HepG2, luciferase luminescence, HepG2 viability, primary screen (AID 624349; in the data active means parasite load remaining mostly below about 12%, no sharp cut-off; inactive means mostly above about 10%;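 further: 100% = mean of DMSO negative control wells on the same plate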); conditions: P. berghei liver stage in HepG2, luciferase luminescence, concentration not given here; parasite load remaining: stronger effect = lower value; viability: measured here: HepG2 viability without parasites
[2] = liver-stage malaria parasite load reduction – cell-based, known kinase inhibitor set, luminescence, hepatoma host viability (AID 624392); conditions: Plasmodium liver stage in hepatoma cells, luciferase luminescence, concentration not given here; liver cell % of control: measured here: host liver cell viability; parasite % of control: stronger effect = lower value;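 further: infected cells incubated roughly two days before readout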
[3] = target: Tyrosine-protein kinase ABL1 (Homo sapiens) (UniProt P00519); test: PubChem AID 493040; conditions: kinase panel binding, pKi
Sequence of Tyrosine-protein kinase ABL1 (Homo sapiens) (P00519 whole entry, looked up): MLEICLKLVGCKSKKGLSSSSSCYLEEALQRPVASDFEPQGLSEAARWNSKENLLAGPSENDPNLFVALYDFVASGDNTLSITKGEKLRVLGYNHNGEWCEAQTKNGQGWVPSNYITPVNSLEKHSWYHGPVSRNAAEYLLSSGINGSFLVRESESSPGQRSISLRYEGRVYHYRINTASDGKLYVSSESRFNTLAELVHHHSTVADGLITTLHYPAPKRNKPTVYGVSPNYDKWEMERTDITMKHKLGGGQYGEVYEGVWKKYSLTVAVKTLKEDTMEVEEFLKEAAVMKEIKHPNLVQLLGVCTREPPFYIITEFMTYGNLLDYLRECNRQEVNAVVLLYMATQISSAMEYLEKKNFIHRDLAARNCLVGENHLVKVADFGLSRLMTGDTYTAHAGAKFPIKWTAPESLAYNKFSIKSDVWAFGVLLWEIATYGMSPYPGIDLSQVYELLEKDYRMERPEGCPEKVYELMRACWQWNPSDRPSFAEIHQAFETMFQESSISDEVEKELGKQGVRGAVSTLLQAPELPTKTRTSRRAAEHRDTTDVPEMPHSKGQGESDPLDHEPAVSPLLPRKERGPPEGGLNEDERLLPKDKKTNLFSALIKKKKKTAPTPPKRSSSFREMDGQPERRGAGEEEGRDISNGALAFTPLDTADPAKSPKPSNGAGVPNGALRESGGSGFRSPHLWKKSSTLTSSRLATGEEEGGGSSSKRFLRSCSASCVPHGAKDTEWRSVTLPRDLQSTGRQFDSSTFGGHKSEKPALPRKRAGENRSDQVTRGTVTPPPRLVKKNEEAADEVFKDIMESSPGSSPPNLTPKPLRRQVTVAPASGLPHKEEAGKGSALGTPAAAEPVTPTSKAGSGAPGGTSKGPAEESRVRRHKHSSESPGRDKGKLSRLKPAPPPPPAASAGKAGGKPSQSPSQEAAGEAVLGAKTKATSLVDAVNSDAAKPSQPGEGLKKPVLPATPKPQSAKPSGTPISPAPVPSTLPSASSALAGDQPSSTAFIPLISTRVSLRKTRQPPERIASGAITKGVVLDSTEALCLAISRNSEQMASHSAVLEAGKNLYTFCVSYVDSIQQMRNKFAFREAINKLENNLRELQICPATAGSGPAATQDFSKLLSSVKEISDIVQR

[4] = compounds altering circadian rhythm period length – cell-based, LOPAC library, luminescence reporter (AID 2774); conditions: circadian reporter cells, at 7 µM, actives lie on both sides;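 further: values are relative to mean of DMSO wells on each plate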
[5] = tested on: Hepatitis C virus NS3 helicase; test: blockers of NS3h binding to ssDNA – biochemical, fluorescence polarization, LOPAC1280 library, primary screen (AID 687035; in the data active means inhibition above about 37%); conditions: Purified HCV NS3 helicase, Cy5-dT15 ssDNA binding fluorescence polarization; stronger effect = higher value; concentration not given here
[6] = compounds altering Cy5-DNA-NS3h complex signal – biochemical, LOPAC1280, artefact control for HCV NS3 helicase inhibitor project (AID 687037); conditions: Cy5-DNA-NS3h complex fluorescence interference counterscreen
[7] = blockers of cellular phospholipid synthesis – cell-based, LOPAC library, screen 4, primary screen (AID 1347384); conditions: animal cells, phospholipid biosynthesis inhibition screen; at 10 µM
[8] = galactose survival enhancers in mitochondrial complex I cybrids – cell-based, galactose medium, ATP luminescence, primary screen (AID 1645843;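 active means z-score of at least 1.8 in each of two replicates, scored against plate mean and spread of sample wells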;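 further: positive z means more ATP and so rescue of galactose-driven cybrid death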); conditions: complex I mutant cybrid cells, 72 h, stronger effect = higher value
[9] = growth inhibition, single agents and combos, LFS_MB_1R, cell-based, cisplatin or BGB combos, synergistic combos for chromothripsis tumors (AID 1671452; in the data active means inhibition above about 80%;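 further: cells exposed for 96 hours before readout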); conditions: LFS_MB_1R medulloblastoma cells, stronger effect = higher value
[10] = growth inhibition, single agents and combos, CRL2098, cell-based, BGB or cisplatin IC20 combos, synergistic combos for chromothripsis tumors (AID 1671454; in the data active means inhibition above about 80%;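 further: cells exposed for 96 h before readout; 0% = vehicle DMSO and 100% = killing by high DMSO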); conditions: CRL2098 osteosarcoma cells, drug combinations, stronger effect = higher value
[11] = growth inhibition, single agents and combos, HD-MB03, cell-based, BGB or cisplatin IC20 combos, synergistic combos for chromothripsis tumors (AID 1671455; in the data active means inhibition above about 83%;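 further: 0% = vehicle DMSO and 100% = high DMSO as cytotoxic control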); conditions: HD-MB03 medulloblastoma cells, stronger effect = higher value
[12] = growth inhibition, single agents and combos, UWB1.289, cell-based, BGB or cisplatin combos, synergistic combos for chromothripsis tumors (AID 1671456; in the data active means inhibition above about 80%;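 further: cells exposed to compound for four days; 0% = vehicle DMSO and 100% = killing by high DMSO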); conditions: UWB1.289 ovarian carcinoma cells, stronger effect = higher value
[13] = growth inhibition, single agents and combos, LFS_MB_2R, cell-based, cisplatin combos, synergistic combos for chromothripsis tumors (AID 1671457; in the data active means inhibition above about 80%;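 further: cells exposed to compound for four days before readout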); conditions: LFS_MB_2R medulloblastoma cells, stronger effect = higher value
[14] = UWB1.289_BRCA1 ovarian cancer growth, cell-based, BGB or cisplatin combinations (AID 1671459; in the data active means inhibition above about 80%); conditions: UWB1.289 BRCA1 ovarian carcinoma, drug combinations, stronger effect = higher value
[15] = drug combination toxicity in non-malignant astrocytes – cell-based, BGB or cisplatin IC20 combos, cytotoxicity control for chromothriptic childhood tumor combination screen (AID 1671460; in the data active means inhibition above about 80%;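 further: cells exposed to compounds for 96 hours before viability readout; 0% = vehicle and 100% = killing control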); conditions: Human astrocytes, viability inhibition, drug combinations, at 0.5 µM, stronger effect = higher value
[16] = CRL1545 cell growth, single agent and combined, cisplatin and BGB IC20 combos (AID 1671464; in the data active means inhibition above about 80%;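 further: cells exposed to compound for 96 hours before readout; 0% = vehicle DMSO and 100% = high DMSO killing control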); conditions: CRL1545 osteosarcoma cells, stronger effect = higher value
[17] = measured here: combination with cisplatin, at 0.5 µM
[18] = measured here: combination with cisplatin, at 5 µM

CN[C@@H]1C[C@H]2O[C@@](C)([C@@H]1OC)n1c3ccccc3c3c4c(c5c6ccccc6n2c5c31)C(=O)N[C@H]4O
parasite load remaining [1]: 74.5% (inactive)
viability [1]: 61%

Oc1cccc(-c2nc(N3CCOCC3)c3oc4ncccc4c3n2)c1
parasite load remaining [1]: 45.4% (inactive)
viability [1]: 89.8%
liver cell % of control [2]: 88.7% and 86.7% and 100%
parasite % of control [2]: 326% (inactive) and 309% (inactive) and 81.9% (inactive)
outcome [3]: inactive

COc1ccccc1N1CCN(CCN(C(=O)C2CCCCC2)c2ccccn2)CC1
period change [4]: -0.085 h (inactive)
inhibition [5]: -3% (inactive)
fluorescence ratio (interference) [6]: 1 (inactive)
outcome [7]: inactive
z-score [8]: -1.04 (inactive)

CCCCc1nc2cc(/C=C/C(=O)NO)ccc2n1CCN(CC)CC
inhibition ([9]; at 0.5 µM): 31% (inactive)
inhibition ([9]; measured here: combination with BGB IC40, at 0.05 µM): -30.9%
inhibition [9, 17]: 45.7%
inhibition [9, 18]: 97.5%
inhibition ([10]; at 0.5 µM): -2.27% (inactive)
inhibition ([10]; measured here: combination with BGB at IC20, at 0.5 µM): -16.1%
inhibition ([10]; measured here: combination with cisplatin at IC20, at 0.5 µM): 1.66%
inhibition ([11]; at 0.5 µM): 93.3% (active)
inhibition ([11]; measured here: combo with BGB at IC20, at 0.5 µM): 95.7%
inhibition ([11]; measured here: combo with cisplatin at IC20, at 0.5 µM): 99.3%
inhibition ([12]; at 0.5 µM): 46.9% (inactive)
inhibition ([12]; measured here: inhibition with BGB combination, at 0.05 µM): 11.6%
inhibition ([12]; measured here: inhibition with cisplatin combination, at 0.05 µM): 0.198%
inhibition ([13]; at 0.5 µM): 26.1% (inactive)
inhibition [13, 17]: 56.5%
inhibition [13, 18]: 98.1%
inhibition ([14]; BGB combination, concentration series, at 5 µM): 115%
inhibition ([14]; at 0.5 µM): 51.5% (inactive)
inhibition ([14]; cisplatin combination, concentration series, at 5 µM): 127%
inhibition [15]: 41.3% (inactive)
inhibition ([15]; measured here: combo with BGB IC20): 44.4%
inhibition ([15]; measured here: combo with cisplatin IC20): 26%
inhibition ([16]; at 0.5 µM): 81.5% (active)
inhibition ([16]; measured here: with BGB IC20 combination, at 0.5 µM): 67.7%
inhibition ([16]; measured here: with cisplatin IC20 combination, at 0.5 µM): 88.2%
inhibition ([16]; single agent, at 0.05 µM): -14.8%
inhibition ([16]; single agent, at 5 µM): 93.1%
